# Source: PubChem BioAssay AID1259336 (Sattelle Laboratory, UCL Respiratory, Division of Medicine, …, 2017)
# Activity calls are given as the source filed them. No stated cut-off is given here; in the data, active means log2 fold change growth below about -1.8; inactive means the rest.
# Assay: C. elegans growth inhibition, whole organism, log2 fold change (AID 1259336);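 further: growth scored by imaging after five days at 20 °C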
# Details: anthelmintic screen, active compounds read low
row,Compound,log2 fold change growth
1,CCCn1c(NC(=O)c2ccc3ccccc3n2)nc2ccccc21,-0.0431 (inactive)
2,CN(C)c1cc(NC(=O)Nc2ccccc2)c2ccccc2n1,0.272 (inactive)
3,COc1cccc(NC(=O)c2c(NC(=O)c3cccnc3)sc3c2CCC3)c1,-1.12 (inactive)
4,Cc1ncc(-c2ccnc(Nc3ccc(S(C)(=O)=O)cc3)n2)n1C(C)C,0.268 (inactive)
5,Cc1cc2ccccc2n1CC(=O)N1C[C@@H](C(=O)N2CCCCC2)Oc2ccccc21,0.0798 (inactive)
6,COc1cc2ncnc(NC3CCN(Cc4ccccc4)CC3)c2cc1OC,-0.116 (inactive)
7,OCCc1ccc(Nc2nccc(-c3nnc4ccccn34)n2)cc1,-0.0214 (inactive)
8,CN1CCC(NCc2cccc(-c3ccc(S(=O)(=O)NCc4ccccc4)cc3)c2)CC1,0.364 (inactive)
9,O=C(NC1CC1)c1ccc(CSCc2ccccc2Cl)o1,0.276 (inactive)
10,Cc1cc(Nc2ccc(C(F)(F)F)cc2)n2ccnc2n1,0.0805 (inactive)
11,CC(C)(C)OC(=O)N1CCN(c2nccc(-c3ccc(-c4ccc(Cl)cc4)s3)n2)CC1,0.151 (inactive)
12,CO[C@H]1/C=C/O[C@@]2(C)Oc3c(C)c(O)c4c(O)c(c(/C=N/N5CCN(C)CC5)c(O)c4c3C2=O)NC(=O)/C(C)=C\C=C[C@H](C)[C@H](O)[C@@H](C)[C@@H](O)[C@@H](C)[C@H](OC(C)=O)[C@@H]1C,0.729 (inactive)
13,COc1ccc(C2(C(=O)Nc3ccc(Br)cc3)CCCC2)cc1,-0.749 (inactive)
14,O=C(Nc1nc(-c2ccccn2)cs1)c1cncn1-c1ccccc1,-0.307 (inactive)
